High-throughput results: PubChem BioAssay, Broad Institute
Compounds with a hit are over-represented: about 3.4% of the library has one in this group of screens.
MITF act: MITF TRPM1 promoter activation in melanoma cells; SK-MEL-5 TRPM1-promoter luciferase, 24 h; % of positive control, neutral wells = 0; actives 0.75% (n = 300,000); activation, % at 12.5 µM; AID 588334;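 active = mean activation of at least 80% with every replicate also reaching 80%; inconclusive = mean reaches 80% but some replicate falls short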;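 note: 0% = neutral control wells and 100% = parthenolide positive control wells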
Wnt bcat act: activators of Wnt/beta-catenin signaling; activation, % at 9.35 µM; actives 1.2% (n = 300,000); Wnt/beta-catenin reporter cell assay, activator, plate reader; in the data active = activation above about 30%, passing the limit was not always enough; inconclusive = no clear call, values can overlap the other calls;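 note: 0% = neutral control wells and 100% = positive control wells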
miR122 inh: blocks miR-122 activity in Huh7 sensor cells | Huh7 miR-122 Renilla luciferase sensor, 48 h; neutral wells = 0, positive control = 100 | activation (reporter increase), % at 12.5 µM | actives 0.3% (n = 340,000) | AID 602342;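 active = mean replicate activation score at least 90 and every replicate individually at or above 90; inconclusive = only one of the two criteria met; inactive = neither criterion met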;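 note: higher luciferase means less miR-122 activity so hits act as miR-122 inhibitors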
Env fusion inh: inhibitors of HIV Env-mediated cell fusion. inhibition, % at 12.3 µM. HeLa-JRFL Env/CEM21 cell fusion, luciferase. actives 1.1% (n = 360,000). AID 651610;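 active = mean replicate inhibition score of at least 50 and every replicate individually at or above 50; inconclusive = only one of the two criteria met; inactive = mean below 50 and not all replicates reaching 50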;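 note: 0% = plate neutral controls and 100% = maraviroc near 300 nM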
esBAF inh: blocks esBAF chromatin remodeling in mouse ES cells. Bmi1-luciferase knock-in reporter, 24 h; 100% = twice the neutral-well signal. reporter increase, % at 12.5 µM. actives 2% (n = 350,000). AID 602393; in the data active = activation above about 40%; inconclusive = no clear call, values can overlap the other calls;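 note: 0% = median of the plate's neutral control wells and 100% = double that signal; a rise in the Bmi1 reporter signal indicates esBAF inhibition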
An asterisk follows results filed as active; ? = inconclusive; . = no result given; [ ] = dose if it differs, or a comment.

SMILES	MITF act	Wnt bcat act	miR122 inh	Env fusion inh	esBAF inh
COc1ccc(S(=O)(=O)N[C@H]2CC[C@@H](CC(=O)N3CCc4ccccc4C3)O[C@@H]2CO)cc1	.	.	.	-23.5[16.7 µM]	5.2
CCOC(=O)c1c(C)[nH]c(N=Nc2cccc(C)c2)c1C	102.9*	.	-2.5	.	78.9*
COC(=O)c1ccc(COc2ccc(C)c(C)c2)o1	?	2.8	-4.7	-59.0	58.5*
COCC#Cc1cnc2c(c1)C(=O)N([C@H](C)CO)C[C@H](C)[C@@H](CN(C)C(=O)C1CCCCC1)O2	.	.	25.3[16.7 µM]	-0.6[16.7 µM]	3.5
CCN(CC(=O)NCc1cccs1)C(=O)c1cccc(S(=O)(=O)Nc2ccc(C)cc2)c1	-4.4	-0.4	80.3	.	-2.4
COc1ccc(NS(=O)(=O)c2cccc(C(=O)NNC(=O)CNC(=O)c3ccc(C)cc3)c2)cc1	-9.8	-1.1	.	67.6*	.
COc1ccc(S(=O)(=O)N(C)C[C@@H]2OCCCC[C@@H](C)Oc3ccc(NS(=O)(=O)c4ccccc4)cc3C(=O)N([C@@H](C)CO)C[C@@H]2C)cc1	.	.	14.7[16.7 µM]	-11.8[16.7 µM]	15.4
Cc1ccccc1NC(=O)C(=O)c1cn(C)c2ccccc12	41.4	1.7	-1.1	-32.8	55.8*
C[C@@H]1CN([C@H](C)CO)C(=O)c2cc(NS(=O)(=O)c3ccccc3)ccc2O[C@@H](C)CCCCO[C@H]1CN(C)Cc1ccc(C(=O)O)cc1	.	.	1.9[16.7 µM]	-1.2[16.7 µM]	-4.6
COc1ccc(S(=O)(=O)N[C@@H]2CC[C@@H](CC(=O)NCc3ccccc3F)O[C@H]2CO)cc1	.	.	.	19.9[16.7 µM]	1.7
COc1ccc(NS(=O)(=O)c2cc(NC(=O)c3ccco3)ccc2N2CCCCC2)cc1	-7.9	.	208.7*	-14.3	1.3
C[C@@H]1CN([C@@H](C)CO)C(=O)c2cccc(NC(=O)c3cnccn3)c2O[C@H]1CN(C)S(=O)(=O)c1ccc(F)cc1	.	.	-6.3[16.7 µM]	-9.8[16.7 µM]	3.8
COc1ccc(-c2nc3c4ccccc4ccn3c2Cc2cccc(F)c2)cc1OC	.	3.0	-4.3	-204.7	41.4*
O=C(C[C@@H]1CC[C@H]2[C@@H](COC[C@@H](O)CN2C(=O)C2CCCC2)O1)NCc1ccncc1	.	.	138.2*[16.7 µM]	.	-2.8
CON(C)c1nc(OCCNC(=O)COc2ccc(Cl)cc2C)nc(N(C)C)n1	4.7	-2.8	-6.3	162.7*	5.7
Cc1ccc(S(=O)(=O)N[C@@H]2C=C[C@H](CC(=O)NCc3ccncn3)O[C@@H]2CO)cc1	.	.	.	-4.0[16.7 µM]	-5.3
CN(/N=C/c1ccncc1)c1cnc2ccccc2n1	34.9	37.3*	.	-109.8	.
Cc1cccc(-c2cc(NC=O)c3ncc(-c4cccc(C(=O)N(C)C)c4)n3c2)c1	.	-1.9	.	-19.6	-4.3
O=c1[nH]c(-c2ccccc2)cnc1-c1ccccc1	.	37.3*	2.5	-33.4	.
CN1C(=O)c2cc(NC(=O)c3ccccc3F)ccc2OC[C@@H]2O[C@H](CC(=O)NCc3ccc4c(c3)OCO4)CC[C@H]21	.	.	38.3[16.7 µM]	-1.1[16.7 µM]	5.2
C[C@@H]1CN([C@@H](C)CO)C(=O)Cc2cc(NS(=O)(=O)c3ccccc3)ccc2O[C@H]1CN(C)C	.	.	0.4[16.7 µM]	.	-5.4
CC(OC(=O)c1ccc(NC(=O)CC#N)cc1)C(=O)NCCC1=CCCCC1 (centres undefined)	-0.2	-1.0	1.2	75.6*	-0.5
O=C(N/N=C/c1cccs1)c1ccc2ncccc2c1	23.6	0.1	-1.9	-18.7	.
CCOC(=O)c1cccc(NC(=O)c2cnc3ccccc3n2)c1	28.2	-4.3	14.7	.	53.4*
c1ccc2c(-c3nc4ccccc4[nH]3)cccc2c1	.	-2.8	.	-211.4	.
SMILES	MITF act	Wnt bcat act	miR122 inh	Env fusion inh	esBAF inh
S=C(NCC1CCCO1)Nc1ccc(Cl)cc1 (centres undefined)	6.0	4.0	.	17.2	.
O=C(c1cccs1)N1CCN(Cc2ccccc2)CC1	-15.8	-2.3	.	20.0	.
Cc1cccc(NC(=O)CN(C)S(=O)(=O)c2ccc(Cl)cc2)n1	5.8	.	7.0	-16.0	.
COc1ccc(CNCC(O)(c2ccc(F)cc2)c2ccc(F)cc2)cc1OC	.	-1.4	-8.7	42.3	-14.4
O=C1CCN(Cc2ccccc2)CCN1CCOc1ccccc1	85.0*	12.7	.	1.3	9.8
COc1ccc(OC)c(N(CC(=O)N2CCC(C)CC2)S(=O)(=O)c2ccccc2)c1	4.1	-3.2	231.6*	25.5	-2.9
CCCN1C[C@H](C)[C@@H](OC)CN(C)C(=O)c2cc(NC(=O)c3ccccc3)ccc2OC[C@@H]1C	.	.	.	10.3[16.7 µM]	6.6
C[C@@H]1CN([C@H](C)CO)C(=O)c2cc(C3=CCCCC3)cnc2O[C@H]1CN(C)C(=O)Cc1ccncc1	.	.	3.5[16.7 µM]	-10.1[16.7 µM]	-0.3
CC(C)NC(=O)C1C(c2ccc(C(F)(F)F)cc2)=Nc2ccccc2N1C(=O)c1ccccc1 (centres undefined)	.	44.8*	.	-39.9	.
Cc1cc2cc(CN(Cc3ccco3)S(=O)(=O)c3c(C)ccc4nsnc34)c(=O)[nH]c2cc1C	-53.4	.	-2.2	77.3*	14.5
Cc1ccc(-c2cnc(-c3ccncc3)o2)cc1	40.0	.	2.9	-208.1	45.3*
